Results filed as inconclusive are left out. A call without a number means that no potency is given here. Active and inactive are the calls of the source. Calls come from the whole dose curve; as a rule, active = well fitted inhibition curve with a large enough effect in the main read-out, with a control signal flat (not every such curve was filed as active); inconclusive = small, poorly fitted or top-dose-only effect, or effect the other way, or a change in a side signal; inactive = no such curve, though single readings can be large or run the other way.
assay: Nrf2 qHTS screen for inhibitors: Validation (AID 493153); conditions: A549 ARE-Fluc reporter, 18-24 h; Potency: luciferase luminescence; viability change: measured here: cytotoxicity max response; luciferase luminescence, at 46.1 µM (top of the series)
Text: NIH Molecular Libraries Probe Production Network [MLPCN] NIH Chemical Genomics Center [NCGC] MLPCN Grant: R03-MH092170-01 Assay Provider: Shyam Biswal, Johns Hopkins University Assay Overview: Nrf2 is a transcription factor that maintains cellular redox homoestasis and protects cells from xenobiotics. Nrf2 binds to the antioxidant response element (ARE) to induce gene expression of a broad spectrum of genes that encode for antioxidants. […] Finding a small molecule that act as an inhibitor of Nrf2 function would represent a novel therapeutic target that could lead to improvement in survival of patients undergoing chemo- and/or radio- therapy. 1. Shibata, T., et al., Genetic Alteration of Keap1 Confers Constitutive Nrf2 Activation and Resistance to Chemotherapy in Gallbladder Cancer. Gastroenterology, 2008. 2. Sjoblom, T., et al., The consensus coding sequences of human breast and colorectal cancers. Science, 2006. 314(5797): p. 268-74.
Assay Protocol Summary: A concentration-response assay was performed with A549 ARE_Fluc cells which are suspended in 5% FBS OPTI-MEM. Five uL were dispensed into 1536-well white TC-treated plate using the Kalypsys dispenser to achieve a density of 5000 cells/well in all columns except column 1. The plate is incubated at 37deg C at 5% CO2 for 2 hours before 23 nL of compounds are added with the Kalypsys pin tool equipped with a 1,536-pin array containing 10-nL slotted pins (FP1S10, 0.457-mm diameter, 50.8 mm long; V&P Scientific). The control compounds Budesonide and Staurosporine are both added at a concentration of 2mM and Budesonide is also added as a 1:10 titration, starting at 200uM, to achieve dose-response. After an 18-24 hour incubation at 37deg C at 5% CO2, 5ul of medium is added to column 1. Afterwards 1ul of 5x of CellTiter-Fluor (Promega) is added to every well. The plate is then incubated at 37deg C at 5% CO2 for 30 minutes before they are read on the ViewLux (Perkin Elmer) for a fluorescent read Ex=405(10)/Em=525(10) for a 3 second exposure, 2x binning, and high gain. Then 3 uL of 3x BugLite is dispensed into all wells and the plate is incubated at ambient room temperature for 15 minutes. Afterwards another ViewLux read is performed using the clear filter to get a luminescent read with the settings of 40 second exposure, 2x binning, and high gain. Cytotoxicity is assessed through the first fluorescent read and then biochemical activity against Nrf2 is measured in the luminescent read.

SMILES	Potency	viability change [%]
NCCCS(=O)(=O)O	inactive	-7.16
NCC1OC(O[C@H]2[C@H](O)[C@@H](OC3C(O)C(N)CC(N)C3OC3OC(CO)C(O)C(O)C3N)O[C@@H]2CO)C(N)C(O)C1O (stereo not given in full)	inactive	1.58
COc1cc(C(O)CO)ccc1OS(=O)(=O)O (stereo not given)	inactive	-9.03
COc1ccc2c(c1)CCC1C2CC[C@@]2(C)C1CC[C@@H]2NCCCCCCN1C(=O)CCC1=O (stereo not given in full)	inactive	2.91
CC(C)(C)c1ccc(S(=O)(=O)/C=C/C#N)cc1	inactive	4.47
NCCCCCCCCCCN	inactive	-2.16
Nc1ncnc2c1ncn2[C@@H]1O[C@H](COP(=O)(O)OP(=O)(O)OP(=O)(O)OP(=O)(O)OC[C@@H]2O[C@H](n3cnc4c(N)ncnc43)[C@@H](O)[C@H]2O)[C@@H](O)[C@H]1O	inactive	2.98
C[N+](C)(C)CCOP(=O)(O)OP(=O)([O-])OC[C@H]1O[C@@H](n2ccc(N)nc2=O)[C@H](O)[C@@H]1O	inactive	2.92
CC1CN(S(=O)(=O)c2cccc3cnccc23)CCN1 (stereo not given)	inactive	1.98
CN1[C@@H](CC(=O)c2ccccc2)CCC[C@H]1C[C@H](O)c1ccccc1	inactive	-11
NCCSSCCN	inactive	-6.08
CSc1nc(N)c2ncn([C@@H]3O[C@H](COP(=O)(O)OP(=O)(O)OP(=O)(O)O)[C@@H](O)[C@H]3O)c2n1	inactive	-1.62
CCCN(CC1CC1)c1nc(C)nc(Nc2c(Cl)cc(Cl)cc2Cl)c1Cl	inactive	7.51
CCCCCCCC/C=C\CCCCCCCC(=O)NCCO	inactive	1.03
C=CC(=O)c1ccc(CCCCCC)cc1	inactive	-13
C[C@@H](CN1CCC(Cc2ccccc2)CC1)[C@@H](O)c1ccc(O)cc1	inactive	8.45
O=C(O)CC[C@@H](C(=O)O)N1C(=O)c2ccccc2C1=O	inactive	9.01
NC[C@H]1O[C@@H](n2cnc3c(N)ncnc32)[C@H](O)[C@@H]1O	inactive	9.27
CN1CCc2cc(O)c(O)cc2C(c2ccccc2)C1 (stereo not given)	inactive	-7.53
Cn1cc(C2=C(c3ccc(Cl)cc3Cl)C(=O)NC2=O)c2ccccc21	inactive	-10.9
